Source: PubChem BioAssay AID2284138 (EPA ToxCast)
Results filed as inconclusive are left out. Activity calls are given as the source filed them. Rule for the calls: active = hit-call score of the fitted dose curve at least 0.9, where 1 is the maximum; inactive = score below 0.9.

What follows are compounds tested against human ROCK1 AGC Kinase, ROCK1 (gene 6093) (UniProt Q13464) (assay: ERF_FR_ENZ_hROCK1: Eurofins (ERF) Enzymatic Radiometric [Km ATP] KinaseProfiler LeadHunter Assay for human ROCK1 AGC Kinase).
Sequence of human ROCK1 AGC Kinase, ROCK1 (gene 6093) (Q13464 whole entry, looked up): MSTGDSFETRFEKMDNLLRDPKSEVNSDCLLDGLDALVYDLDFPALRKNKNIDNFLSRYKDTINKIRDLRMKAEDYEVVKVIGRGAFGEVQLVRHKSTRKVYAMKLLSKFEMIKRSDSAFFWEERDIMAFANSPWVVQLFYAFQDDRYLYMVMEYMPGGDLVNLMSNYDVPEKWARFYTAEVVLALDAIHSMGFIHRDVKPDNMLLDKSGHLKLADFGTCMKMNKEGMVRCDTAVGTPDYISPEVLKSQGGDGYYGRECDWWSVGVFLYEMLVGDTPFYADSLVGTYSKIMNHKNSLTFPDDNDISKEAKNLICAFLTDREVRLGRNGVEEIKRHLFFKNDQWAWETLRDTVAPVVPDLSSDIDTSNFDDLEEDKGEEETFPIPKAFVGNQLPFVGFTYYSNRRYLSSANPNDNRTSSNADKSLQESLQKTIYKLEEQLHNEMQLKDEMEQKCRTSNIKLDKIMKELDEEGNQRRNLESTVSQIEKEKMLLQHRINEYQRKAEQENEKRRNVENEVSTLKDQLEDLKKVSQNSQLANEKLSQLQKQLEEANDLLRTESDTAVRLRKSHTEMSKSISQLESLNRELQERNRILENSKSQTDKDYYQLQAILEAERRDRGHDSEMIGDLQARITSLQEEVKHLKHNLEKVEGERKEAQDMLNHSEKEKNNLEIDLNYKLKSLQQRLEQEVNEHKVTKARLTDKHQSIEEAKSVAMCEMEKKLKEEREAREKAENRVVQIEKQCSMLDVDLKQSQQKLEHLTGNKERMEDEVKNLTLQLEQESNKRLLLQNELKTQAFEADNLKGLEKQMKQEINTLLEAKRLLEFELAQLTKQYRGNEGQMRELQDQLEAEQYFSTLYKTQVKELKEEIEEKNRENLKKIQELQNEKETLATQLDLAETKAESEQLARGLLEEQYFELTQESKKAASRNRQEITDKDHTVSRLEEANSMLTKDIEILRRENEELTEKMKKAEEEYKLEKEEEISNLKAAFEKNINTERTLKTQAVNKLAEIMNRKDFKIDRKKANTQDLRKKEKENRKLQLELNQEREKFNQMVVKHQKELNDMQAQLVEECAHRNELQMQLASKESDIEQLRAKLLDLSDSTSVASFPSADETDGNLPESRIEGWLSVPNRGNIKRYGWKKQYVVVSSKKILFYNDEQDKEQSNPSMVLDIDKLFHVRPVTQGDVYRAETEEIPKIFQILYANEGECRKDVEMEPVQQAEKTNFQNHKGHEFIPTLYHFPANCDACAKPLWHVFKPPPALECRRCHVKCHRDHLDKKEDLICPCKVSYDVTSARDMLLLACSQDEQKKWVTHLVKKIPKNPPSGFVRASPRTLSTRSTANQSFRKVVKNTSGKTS
Procedure: ERF_FR_ENZ_hROCK1 is a biochemical, single-readout assay that uses extracted gene-proteins in a cell-free assay. Measurements were taken 0.33 hour after chemical dosing in a 96-well plate. See ROCK1 Human AGC Kinase Enzymatic LANCE Assay [Km ATP], Cerep.ERF_FR_ENZ_hROCK1 is an assay component calculated from the ERF_FR_ENZ_hROCK1 assay. It is designed to measure enzyme activity using a type of enzyme reporter as detected by fluorescence intensity with LANCE technology.Data from the assay component ERF_FR_ENZ_hROCK1 was analyzed at the assay endpoint, ERF_FR_ENZ_hROCK1, in the positive analysis fitting direction relative to DMSO as the negative control and baseline of activity. Using a type of enzyme reporter, loss-of-signal activity can be used to understand changes in enzymatic activity as they relate to gene ROCK1. To generalize the intended target to other relatable targets, this assay endpoint is annotated to the kinase intended target family, where the subfamily is serine/threonine kinase.
ROCK-I (h) is incubated with 8 mM MOPS pH 7.0, 0.2 mM EDTA, 30 uM […], 10 mM MgAcetate and [gamma-33P]-ATP (specific activity and concentration as required). The reaction is initiated by the addition of the Mg/ATP mix. After incubation for 40 minutes at room temperature, the reaction is stopped by the addition of phosphoric acid to a concentration of 0.5%. […]
For COc1cc(CCC(=O)CC(=O)CCc2ccc(O)c(OC)c2)ccc1O, the outcome was “inactive”.
O=C(/C=C/c1ccc(O)cc1)CC(=O)/C=C/c1ccc(O)cc1 was tested, and the outcome was “inactive”.
